Among the data in PubChem BioAssay (NCI) are growth values, retold here.

Holding throughout (assay): NCI-60 one-dose screen, 48 h (100 = growth as untreated, 0 = no growth, -100 = all killed)
What all share (conditions): 10 µM unless noted

In experiment [1] the test system is SR leukemia.
Experiment [2] has as its system RPMI-8226 leukemia.
In experiment [3] the test system is OVCAR-8 ovarian.
For experiment [4], the system named is OVCAR-5 ovarian.
The test system of experiment [5] is OVCAR-4 ovarian.
For experiment [6], the system named is SK-OV-3 ovarian.
The test system of experiment [7] is IGROV1 ovarian.
In experiment [8] the test system is OVCAR-3 ovarian.
The subject of experiment [9] is HS 578T breast.
Experiment [10] relates to NCI/ADR-RES ovarian.

About 83,000 compounds went through this panel and 20% of them were active in at least one assay; those are over-represented in the sample as a whole.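 Method: cells in 96-well plates; compound added at one concentration; 48 h incubation; percent growth measured; values under 10 scored active.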 Unmarked numbers belong to inactive results. Calls of active or inactive are those of the source.

In the case of `O=C(/C=C/c1ccc[nH]1)c1ccc(-n2ccc(C(F)(F)F)n2)c(F)c1`, the growth is 80.3% in experiment [1]; -6.08% (active) in experiment [2]; 95.6% in experiment [3]; 90.9% in [4]; 99.2% in [5]; 121% in experiment [6]. Besides, the growth was 93.4% in experiment [7], 99.8% in experiment [8], 98% in experiment [9] and 93.1% in experiment [10].

With `CC1=C(C(=O)/C=C/c2ccc(N(C)C)cc2)C(c2ccccc2)NC(=S)N1` (stereo not given), the growth was 96.8% in experiment [1]; 101% in [2]; 102% in experiment [3]; 102% in [4]; 107% in experiment [5]; 111% in experiment [6]. Further, the growth in experiment [7] is 98.9%; in experiment [8], 109%; in [9], 98.2%; in experiment [10] it was 100%.

As to `CNCCn1c(=O)c2cc(OC)c(OC)cc2c2ccc3cc4c(cc3c21)OCO4`, the growth in experiment [1] is -22.4% (active); in experiment [2] it was -27.6% (active); in experiment [3] it was 10.2%; in experiment [4], 4.57% (active); in experiment [5] it was -10.9% (active); in [6] it was -0.269% (active). The growth in experiment [7] was 0.994% (active); in experiment [8] it was -6.33% (active); in [9], 4.39% (active); in [10], 4.99% (active).

In the case of `CCN(CC)CCOc1ccc(NC(=O)C(C(C)C)N2C(=O)/C(=C/c3ccc(Br)cc3)SC2=S)cc1` (stereo not given), the growth in [1] is -42% (active); in experiment [2], 19.5%; in experiment [3], 25.6%; in experiment [4], 66.4%; in experiment [5], 70.5%; in [6], 113%. The growth in [7] was 82.2%; in experiment [8], 94%; in experiment [9], 84.2%; in [10] it was 80%.

As to `Cc1cc2nc3c4cccc(O)c4n(CCN(C)C)c3nc2cc1C`, the growth was 4.12% (active) in [1]; -5.71% (active) in experiment [2]; 38% in experiment [3]; 55.3% in experiment [4]; 44.4% in [5]; 46.3% in [6]. Besides, the growth was 19.1% in experiment [7], 45.4% in [8], 72.8% in experiment [9] and 32.3% in [10].

As for `N#Cc1cccc(-c2ccc3c(c2)NC(=O)/C3=C\c2ccc[nH]2)c1`, the growth in [1] is 3.89% (active); in experiment [2], 54.1%; in experiment [3], 85.9%; in experiment [4] it was 38.5%; in [5], 30.9%; in [6] it was 24.1%. Further, the growth in experiment [7] was 34.2%; in experiment [8], 30.7%; in experiment [9], 92.1%; in experiment [10], 76.1%.

For the molecule `COc1ccc(CCn2cncc2-c2c[nH]c3ccccc23)cc1`, the growth in experiment [1] was 93.3%; in experiment [2] it was 73.4%; in experiment [3], 93.5%; in experiment [4], 90.2%; in [5], 79.4%; in experiment [6] it was 87.7%. For the same molecule, the growth in experiment [7] is 56.4%; in experiment [8], 88.4%; in experiment [9] it was 78.2%; in [10], 87.6%.

In the case of `CCc1ccc(CNc2ccc(N3CCOCC3)c(C(=O)O)c2)cc1`, the growth was 104% in experiment [1]; 109% in [2]; 102% in experiment [3]; 99.9% in experiment [4]; 110% in experiment [5]; 103% in [6]. The growth in experiment [7] is 102%; in [8] it was 104%; in experiment [9] it was 125%; in experiment [10], 98.6%.

As to `CCN1C(=O)/C(=C/C(=O)OC)S/C1=N\NC(=O)c1cc2ccc1/C=C\c1ccc(cc1)/C=C\2`, the growth is -13.4% (active) in [1]; -14.3% (active) in experiment [2]; 92.6% in experiment [3]; 100% in experiment [4]; 89.6% in [5]; 125% in experiment [6]. Besides, the growth in experiment [7] was 88.4%; in experiment [8] it was 92.9%; in [9], 99%; in experiment [10], 86.5%.

In the case of `COC(=O)C1=C(C(=O)ON)C2C=CC1(C(Cc1ccccc1)Nc1ccccc1)O2` (stereo not given), the growth in [1] was 4.9% (active); in experiment [2] it was 11.8%; in [3], 91.2%; in experiment [4], 105%; in experiment [5], 69%; in experiment [6] it was 104%. The growth is 75.9% in [7], -100% (active) in experiment [8], 108% in experiment [9] and 94.6% in experiment [10].

For the molecule `NC(=S)N1N=C(c2ccccc2)CC1c1cn(-c2ccccc2)nc1-c1ccc(OCc2ccccc2)cc1` (stereo not given), the growth in experiment [1] was 109%; in experiment [2], 90.9%; in experiment [3], 96.4%; in [4], 104%; in experiment [5], 109%; in experiment [6], 112%. Further, the growth is 113% in experiment [7], 110% in experiment [8], 96.3% in [9] and 112% in [10].

In the case of `COc1ccc(C(=O)c2nc3ccccc3n2CC(=O)c2ccc(Cl)cc2)cc1`, the growth was 16.7% in [1]; -17.4% (active) in experiment [2]; 37.2% in [3]; 47% in experiment [4]; 43.3% in experiment [5]; 107% in experiment [6]. Moreover, the growth in experiment [7] is 23.7%; in experiment [8], -6.3% (active); in experiment [9] it was 8.51% (active); in experiment [10] it was -45.6% (active).

For the molecule `O=C(CNCCN1CCOCC1)N1c2cccc3cccc(c23)N(C(=O)CNCCN2CCOCC2)C1c1cn(-c2ccccc2)nc1-c1cccc([N+](=O)[O-])c1`, the growth in experiment [1] was -19.4% (active); in [2], 44.8%; in experiment [3], 88.3%; in experiment [4], 107%; in experiment [5], 90.7%; in experiment [6] it was 109%. Moreover, the growth in [7] was 74.3%; in experiment [8] it was 93.6%; in [9], 69.1%; in [10] it was 87.7%.
